Where “and” joins values, the source holds several entries; their conditions need not be identical. Identical values can stand only once. The source holds several records for some structures; these can differ, active in one and inactive in another. Calls of active or inactive are those of the source. The calls were made as follows: active = hit-call score of the fitted dose curve at least 0.9, where 1 is the maximum; inactive = score below 0.9.
test: BSK_IMphg_SRB: Viability Assessment in the BioMAP Diversity Plus: IMphg Assay (AID 2284292); conditions: primary human endothelial cells with macrophages
Protocol: BSK_IMphg is a cell-based, multiplexed-readout assay that uses venular endothelial cells and macrophages, a human vascular primary cell, with measurements taken at 24 hours after chemical dosing in a microplate: 96-well plate.BSK_IMphg_SRB is an assay component measured in the BSK_IMphg assay. It measures […] related to cell death using Sulforhodamine staining technology.Data from the assay component BSK_IMphg_SRB was analyzed at the endpoint, BSK_IMphg_SRB, in the positive analysis fitting direction relative to DMSO as the negative control and baseline of activity. Using a type of viability reporter, gain or loss-of-signal activity can be used to understand protein changes. To generalize the intended target to other relatable targets, this assay endpoint is annotated to the 'cell morphology' intended target family, where the subfamily is 'cell conformation'.
The levels of cell surface (or secreted, indicated by the prefix "s") biomarker endpoints were measured by ELISA. Overt cytotoxicity to cells in confluent adherent cultures (all systems other than the BT system) was assessed by measuring total protein levels using sulforhodamine B (SRB) staining in parallel cultures at the time of biomarker measurements, indicated as SRB endpoints. For proliferation assays for adherent cell types, individual cell types are cultured at sub-confluence and relative cell numbers quantified by SRB staining at time points optimized for each system (48 h: 3C and CASM3C systems; 72 h: BT and HDF3CGF systems; 96 h: SAg system). SRB was performed by staining cells with 0.1% SRB after fixation with 10% TCA and reading wells at 560 nm.Viability and proliferation of PBMC (T cells) was quantified by Alamar Blue reduction for the SAg and BT systems. For PBMC viability (referred to as PBMC Cytotoxicity within the assay endpoint names), cells were plated (75,000/well in a 96-well plate) and then chemical samples added for 1 h before addition of activators, SEB and TSST-1 (20 ng/mL final concentration each). Cells were incubated for 90 h. Then, Alamar Blue (20 uL/well) (Invitrogen, Cat DAL1100) was added for 6 h, and the plates were read with a fluorescence microplate reader at 546/580 nm (excitation/emission). For PBMC proliferation, cells were plated and activated as above but incubated for only 16 h prior to addition of Alamar Blue. Plates were read after 6 h.

Compound | outcome | AC50
O=S(=O)(OCC(F)(F)F)C(F)(F)C(F)(F)C(F)(F)C(F)(F)F | inactive | –
O=C(F)C1(F)C(F)(F)C(F)(F)C(F)(F)C(F)(F)C1(F)F | inactive | –
FC(F)(F)C(F)(F)C(F)(F)C(F)(F)C(F)(F)C(F)(F)CC[Si](Cl)(Cl)Cl | inactive | –
CO[Si](C)(CCC(F)(F)C(F)(F)C(F)(F)C(F)(F)C(F)(F)C(F)(F)F)OC | inactive | –
CNS(=O)(=O)C(F)(F)C(F)(F)C(F)(F)C(F)(F)C(F)(F)C(F)(F)C(F)(F)C(F)(F)F | inactive | –
CCOC(=O)CC(=O)C(F)(F)C(F)(F)F | inactive | –
O=C(O)C(F)(F)C(F)(F)C(F)(F)C(F)(F)C(F)(F)C(F)(F)C(F)F | inactive | –
NC(=O)C(F)(F)C(F)(F)C(F)(F)C(F)(F)C(N)=O | inactive | –
O=S(=O)(Cl)C(F)(F)C(F)(F)C(F)(F)C(F)(F)C(F)(F)C(F)(F)C(F)(F)C(F)(F)F | inactive | –
O=S(=O)(O)CCC(F)(F)C(F)(F)C(F)(F)C(F)(F)F | inactive | –
O=S(=O)(O)CCC(F)(F)C(F)(F)C(F)(F)C(F)(F)C(F)(F)C(F)(F)C(F)(F)C(F)(F)F | inactive | –
O=C(O)C(F)(F)OC(F)(F)C(F)(F)OC(F)(F)C(F)(F)OC(F)(F)F | inactive | –
OCC(O)CC(F)(F)C(F)(F)C(F)(F)C(F)(F)F (stereo not given) | inactive | –
OCC(F)(F)C(F)(F)C(F)(F)C(F)(F)C(F)(F)C(F)(F)CO | inactive | –
FC(F)(F)C(F)(F)C(F)(F)C(F)(F)C(F)(F)C(F)(F)C(F)(F)CCI | inactive | –
C=C(C)C(=O)OCC(F)(F)C(F)(F)C(F)(F)C(F)F | inactive | –
C=CC(=O)OCC(F)(F)C(F)(F)C(F)(F)COC(=O)C=C | inactive | 43.8 µM (active)
O=C(O)CCC(F)(F)C(F)(F)C(F)(F)C(F)(F)C(F)(F)C(F)(F)C(F)(F)F | inactive | –
NS(=O)(=O)C(F)(F)C(F)(F)C(F)(F)C(F)(F)C(F)(F)C(F)(F)F | inactive | –
O=C(O)C(F)(F)C(F)(F)C(F)(F)OC(F)(C(F)(F)F)C(F)(F)F | inactive | –

Compound | outcome | AC50
OC(O)C(F)(F)C(F)(F)F | inactive | –
FC(F)(F)C(F)(F)C(F)(F)CC1CO1 (stereo not given) | inactive | –
NC(=O)C(F)(F)C(F)(F)C(F)(F)F | inactive | –
NCC(F)(F)C(F)(F)C(F)(F)C(F)(F)C(F)(F)C(F)(F)C(F)(F)C(F)(F)F | inactive | –
NC(O)(C(F)(F)F)C(F)(F)F | inactive | –
CCN(CCO)S(=O)(=O)C(F)(F)C(F)(F)C(F)(F)C(F)(F)C(F)(F)C(F)(F)C(F)(F)C(F)(F)F | – | 30 µM (active)
C=CC(=O)OCC(F)(F)C(F)(F)C(F)(F)C(F)(F)C(F)(F)C(F)(F)C(F)(F)C(F)F | inactive | –
COC(F)(C(F)F)C(F)(F)F (stereo not given) | inactive | –
O=C(O)C(F)(F)C(F)(F)C(F)(F)OC(F)(F)F | inactive | –
OCC(O)CC(F)(F)C(F)(F)C(F)(F)C(F)(F)C(F)(F)C(F)(F)C(F)(F)C(F)(F)F (stereo not given) | inactive | –
OCCCC(F)(F)C(F)(F)C(F)(F)C(F)(F)C(F)(F)C(F)(F)C(F)(F)C(F)(F)F | – | 47.2 µM (active) and 31 µM (active)
O=C(Cl)C(F)(F)C(F)(F)C(F)(F)C(F)(F)C(F)(F)C(F)(F)C(F)(F)F | inactive | –
NC(=O)C(F)(F)C(F)(F)C(F)(F)C(F)(F)C(F)(F)C(F)(F)C(F)(F)F | inactive | –
O=C(Cl)C(F)(F)C(F)(F)C(F)(F)C(F)(F)C(F)(F)C(F)(F)F | inactive | –
O=C(O)CCC(F)(F)C(F)(F)C(F)(F)F | inactive | –
OCC(F)(F)C(F)(F)C(F)(F)C(F)(F)C(F)(F)C(F)(F)C(F)(F)C(F)(F)CO | – | 52.9 µM (active) and 54 µM (active)
OCC(F)(F)C(F)(F)C(F)(F)CO | inactive | –
NC(=O)C(F)(F)C(F)(F)C(F)(F)C(F)F | inactive | –
O=C(O)C(F)(F)C(F)(F)C(F)(F)C(=O)O | inactive | –
